The entries come from a sample that favours hits as a whole.
Sm TGR block: S. mansoni TGR enzyme inhibition; Potency, µM (top dose mostly 114 µM), without a hit: at the top dose activity change, negative = inhibition, hits mostly inhibitors; AID 485364; 360,000 compounds, 3% hits; Q962Y6; purified TGR, DTNB reduction, TNB absorbance 405 nm; note: potency is the fitted concentration of half-maximal effect; % is set by controls: 0 for no effect and ±100 for the full control effect; nearly all actives have a fitted effect of over 60% in size
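First, TGR (20 nM dispensed) and NADPH were mixed with compound. Second, a 15 min room-temperature incubation followed. Third, further NADPH and then DTNB were added to start the reaction. Finally, TNB absorbance was monitored kinetically.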
Shiga toxin inh: inhibitors of Shiga toxin in Vero cells. Vero cells, Shiga toxin protein synthesis inhibition reporter. inhibition, % at 38.7 µM. 290,000 compounds, 9.2% hits. AID 2315; in the data active = inhibition mostly above about 28%, no sharp cut-off; inactive = mostly below about 43%; note: 0% is about no effect
TbPYK inhibitor: blocks Trypanosoma brucei pyruvate kinase. TbPYK enzyme, Kinase-Glo Plus ATP luminescence, 45 min. Potency, µM (titrated, usually from 76.8 µM), inactives show at the highest dose activity, negative = inhibition, usual class: inhibitors. Q57TT1. 410,000 compounds, 0.12% hits; note: potency is the fitted concentration of half-maximal effect; % is set by controls: 0 for no effect and ±100 for the full control effect; nearly all actives have a fitted effect of over 50% in size
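Screened from lowest to highest concentration, compounds were pinned into TbPYK/substrate mixtures, and ADP (130 uM final) was added. Plates sat at room temperature for 45 min prior to Kinase-Glo Plus detection by luminescence.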
LmPK inhibitor: LmPK (Leishmania mexicana) enzyme inhibition. purified LmPK, Kinase-Glo ATP luminescence, 1 h. Potency, µM (doses to about 57.5 µM), inactives show top-dose activity change, negative = inhibition, most hits filed as inhibitors. 290,000 compounds, 0.37% hits. AID 1721; note: potency is the fitted concentration of half-maximal effect; % is set by controls: 0 for no effect and ±100 for the full control effect
Target sequence (Q27686 whole entry, looked up): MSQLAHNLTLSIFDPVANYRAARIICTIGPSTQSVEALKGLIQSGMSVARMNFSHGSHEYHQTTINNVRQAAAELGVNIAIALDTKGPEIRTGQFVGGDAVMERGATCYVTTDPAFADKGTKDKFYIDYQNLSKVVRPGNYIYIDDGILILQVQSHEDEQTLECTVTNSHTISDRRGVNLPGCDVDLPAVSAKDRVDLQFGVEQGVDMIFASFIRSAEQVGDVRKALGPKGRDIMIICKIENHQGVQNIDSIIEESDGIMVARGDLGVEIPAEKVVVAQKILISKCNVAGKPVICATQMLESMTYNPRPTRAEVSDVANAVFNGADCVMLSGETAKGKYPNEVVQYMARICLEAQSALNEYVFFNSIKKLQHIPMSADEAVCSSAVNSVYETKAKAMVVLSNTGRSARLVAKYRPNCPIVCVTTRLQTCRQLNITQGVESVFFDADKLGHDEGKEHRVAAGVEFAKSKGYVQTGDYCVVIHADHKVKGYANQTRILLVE
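0.1 nM LmPK, 0.5 mM PEP, 0.1 mM ADP; 50 mM imidazole pH 7.2, 7 mM MgCl2, 50 mM KCl; 1 h RT. Kinase-Glo luminescence readout, normalized to no-enzyme (full inhibition) and uninhibited wells.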
FBPA Giardia inh: Giardia lamblia aldolase inhibition; AID 2451; purified Giardia FBPA; 290,000 compounds, 0.71% hits; Potency, µM (doses to about 59.6 µM), for inactives: top-dose activity, negative = inhibition, actives largely listed as inhibitors; A8B2U2; note: potency is the fitted concentration of half-maximal effect; % is set by controls: 0 for no effect and ±100 for the full control effect; nearly all actives have a fitted effect of over 55% in size
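40 nM FBPA preincubated 10 min at RT with compound (up to 57.5 uM final), then substrate plus GAPDH/TPI/NAD/arsenate coupling and diaphorase/resazurin added. Fluorescence read after 20 min at RT, 525/598 nm.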
CHX counter: counter-screen hit for Shiga toxin inhibitors, cycloheximide; cell reporter, cycloheximide protein synthesis inhibition counterscreen; max response, %; 300,000 compounds, 12% hits; AID 2314; in the data active = max response mostly above about 13%, no sharp cut-off; inactive = mostly below about 14%; note: read at 38.3 µM for the half of the compounds with a filed dose; 0% is about no effect
An asterisk follows results filed as active; ? = inconclusive; nt = not tested or not shown; + = active, no number; [ ] = dose if it differs, or a comment. Unless noted, calls come from the whole dose curve; as a rule, active = well fitted curve in the direction sought with a large enough effect; inconclusive = small, poorly fitted or top-dose-only effect, or another doubt; inactive = no such curve, though single readings can be large; an effect the other way counts as inactive or inconclusive.

SMILES	Sm TGR block	Shiga toxin inh	TbPYK inhibitor	LmPK inhibitor	FBPA Giardia inh	CHX counter
N/C(=N\OC(=O)c1cccc([N+](=O)[O-])c1)c1cccnc1	-12.1%	23.0	1.7%	-5.1%	0.1%	25.9*
O=C(Nc1cccc(Cl)c1)Nc1cnccn1	-4.5%	16.3	6.3%	-7.8%	-0.3%	-2.9
Cc1oc(-c2ccccc2)cc1C(=O)Nc1cccc(C(=O)O)c1	?	-9.8	-10.0%	1.4%	-7.8%	11.6
COc1ccccc1/C=N/NC(=O)c1csc(C)c1C	1.3%	39.4*	0.3%	-0.6%	-0.5%	15.4*
CCSc1nnc2c(n1)OC(c1ccc(C)s1)Nc1ccccc1-2 (stereo not drawn)	1.6%	nt	-1.9%	nt	nt	nt
CC(Cc1cccs1)NC(=O)Nc1ccccc1 (stereo not drawn)	0.0%	63.7*	-3.8%	2.2%	-1.7%	14.4
Oc1ccc2ccccc2c1/C=N/n1cnnc1	-17.3%	11.2	nt	-3.2%	-1.6%	-0.7
COc1ccc(C2=NN(CN3C(=O)C(=O)c4ccccc43)C(c3ccc(Br)cc3)C2)cc1 (stereo not drawn)	-24.1%	46.3	2.0%	2.1%	1.2%	32.1*
COc1ccc(C(Nc2ccccn2)c2ccc3ccc(C)nc3c2O)cc1C (stereo not drawn)	0.708µM*	nt	0.3%	nt	nt	nt
O=C(Nc1nc2ccccc2n1CCN1CCOCC1)c1ccccc1	-16.9%	18.3	-2.1%	0.7%	-4.2%	10.1*
Cc1ccccc1NC(=O)Cn1c(=O)n(Cc2ccco2)c(=O)c2cccnc21	-15.8%	nt	-2.1%	nt	nt	nt
CC(Cc1cccs1)NC(=S)Nc1ccccc1 (stereo not drawn)	-14.2%	39.7*	1.5%	3.2%	-5.4%	18.3*
COc1cccc(C(=O)Nc2cccc(C(=O)N3CCOCC3)c2)c1	-0.6%	2.1	-0.8%	-9.0%	-4.5%	9.5
CC(C)(C)SCCNC(=O)/C=C/c1ccc(F)cc1	4.6%	114.5*	2.5%	-0.9%	-5.8%	50.8*
Cn1c(=O)c(-c2ccc(Cl)cc2)nc2cnc(Nc3ccccc3)nc21	nt	nt	nt	nt	19.1%	nt
Cc1cccc(CNC(=O)c2ccc(C)c(-n3c(C)nc4cccnc43)c2)c1	-2.3%	nt	1.3%[15.4 µM]	nt	nt	nt
COc1ccc(C(=O)OCCN2C(=O)c3ccccc3C2=O)cc1	5.0%	54.4*	0.4%	0.3%	-1.8%	16.6
CCc1ccc(NC(=O)N(Cc2ccco2)C(C)c2cccs2)cc1 (stereo not drawn)	20.6%	51.6*	0.2%	2.9%	-0.7%	21.3*
COc1ccc(C(=O)Cn2c(=N)n(C)c3ccccc32)cc1	12.1%	85.4*	-2.1%	0.3%	-1.6%	60.5*
Oc1ccc2c3c1OC1C(O)C=CC4[C@@H](C2)NCC[C@]314 (stereo partly drawn)	nt	nt	-7.0%[157 µM]	nt	nt	nt
CCc1ccc(C(=O)c2cn(CC(=O)Nc3ccc4c(c3)OCCO4)c3ccc(C)cc3c2=O)cc1	-1.9%	nt	-1.0%	nt	nt	nt
O=C(CSCCO)Nc1ccccc1	0.0%	-13.6	4.3%	0.8%	28.7%	1.2
Cc1cccc(C(=O)n2c(=S)nc3cc(C)ccn32)c1	-0.7%	125.5*	-5.8%	11.2µM*	4.8%	46.0*
COc1cccc(C(=O)Nc2nnc(-c3ccc(F)cc3)o2)c1	0.9%	-2.6	0.5%	5.0%	?	0.7
C/C(=N\NC(=O)c1cc2c(s1)CCC(C)C2)c1ccncc1 (stereo not drawn)	-2.8%	16.9	-5.7%	1.9%	1.5%	7.2
SMILES	Sm TGR block	Shiga toxin inh	TbPYK inhibitor	LmPK inhibitor	FBPA Giardia inh	CHX counter
COc1ccccc1OCC(=O)Nc1ccc2c(c1)OCO2	-21.2%	65.8*	2.2%	-1.5%	-10.0%	25.2*
C=CCN=C(NC#N)SCC(=O)c1cccc(OC)c1	-8.8%	63.0*	-2.6%	-1.0%	?	60.8*
Cc1ccc(C(=O)Nc2cc3cc(Cl)ccc3oc2=O)cc1	1.0%	nt	-5.1%	nt	nt	nt
CCc1ccc(CN(C)C(=O)CCc2nnc(CCc3cccc(OC)c3)o2)nc1	-11.5%	28.4	6.1%	-1.0%	5.6%	-2.2
Cc1ccc(C(=O)NNc2c3ccccc3nc3ccccc23)cc1	-2.8%	85.1*	-2.3%	-4.7%	-7.4%	41.4*
O=[N+]([O-])c1ccccc1/C=N/n1c(C2CCCCC2)n[nH]c1=S	-15.5%	86.9	?	-19.1%	-1.7%	34.4*
O=C(N/N=C/c1ccc[nH]1)c1cccc(Br)c1	-6.9%	+	-3.1%	-0.7%	?	30.8*
Cc1ccc(NC(=O)c2cc(S(=O)(=O)N3CCc4ccccc43)cn2C)c(Cl)c1	-8.7%	nt	1.1%	nt	nt	nt
Cc1ccc(OCCN2C(=O)CSC2=O)cc1	6.5%	20.1	-10.1%	-6.4%	4.5%	22.4*
CC(=O)Nc1ccc(NC(=O)c2cc(-c3ccc(C)c(C)c3O)n[nH]2)cc1	-12.7%	37.2	-7.7%	0.6%	4.1%	29.4*
Cc1cc(C)n(C(C)CC(=O)Nc2ccc3c(c2)OCO3)n1 (stereo not drawn)	-8.9%	9.7	-9.2%	-0.2%	-2.5%	23.6*
COC(=O)C(C)Oc1ccc(-c2nccc(-c3ccccn3)n2)cc1 (stereo not drawn)	10.2%	23.1	-2.1%	0.8%	-13.3%	15.6*
N#Cc1c(NC(=O)C2CC=CCC2C(=O)O)sc2c1CCCCCC2 (stereo not drawn)	-3.1%	10.8	-19.3%	6.2%	21.4%	-5.9
Cc1cc(Cl)ccc1OCCSc1nnc(-c2cccs2)o1	4.3%	nt	5.8%	nt	nt	nt
COc1ccc(-n2ccn(Cc3ccccc3C)c(=O)c2=O)cc1	7.4%	nt	3.9%	nt	nt	nt
Cc1ccc(Cl)cc1NC(=O)Cn1nc2c(cc1=O)CC(C)CC2 (stereo not drawn)	48.3%	nt	-4.9%	nt	nt	nt
S=c1[nH]nc(-c2ccccc2Cl)n1Cc1ccccc1	4.2%	15.5	6.31µM*	-5.1%	-2.4%	-1.1
CCOc1ccc(C(=O)N2CCc3cc(OC)c(OC)cc3C2COc2ccc3c(C)cc(=O)oc3c2)cc1OCC (stereo not drawn)	-0.4%	nt	0.8%	nt	nt	nt
CCOc1ccc(CNc2nc3nc(C)c(Cc4ccccc4)c(=O)n3[nH]2)cc1	2.3%	nt	5.2%	nt	nt	nt
Cn1cc(C(=O)C(=O)NC2CCCCC2)c2ccccc21	8.0%	55.1*	-3.2%	2.4%	nt	33.4*
CCc1nc(Nc2cccc(OC)c2)c2oc3ccccc3c2n1	0.0%	26.6	2.1%	-3.0%	-17.1%	21.7*
Cc1nc(-c2ccc(NC(=O)c3ccco3)cc2)cs1	4.2%	27.5	-22.7%	?	1.5%	11.1*
COc1ccc(N/N=C(C)/C(=N/O)C(=O)Nc2ccccc2)cc1	?	74.2*	-5.9%	?	-20.5%	29.1*
Cc1ccc(C)c(NC(=O)Cn2cc(S(=O)(=O)c3ccc(F)cc3)c(=O)c3cc(F)ccc32)c1	4.9%	nt	-0.5%	nt	nt	nt

Screening results (PubChem BioAssay)
